# Data reported in PubChem BioAssay (Tox21).
# “And” between values parts separate entries of the source, which are not always exact repeats. Equal values may be shown once. Records with an inconclusive call do not appear. Where a call stands in place of a potency, no number is given. A structure can be active in one record and inactive in another. The source made the active and inactive calls. Unless noted, the call rests on the fitted dose curve; in most records, active means well fitted curve in the direction sought with a large enough effect in the repeat runs; inconclusive means weak or mixed curves; inactive means no such curve, though single readings can be large; an effect the other way counts as inactive or inconclusive.
# Assays:
# [1] = qHTS assay to test for compound auto fluorescence at 535 nm (green) in HEK293 cells (AID 720680)
# [2] = qHTS assay to test for compound auto fluorescence at 460 nm (blue) in HEK293 cell free culture (AID 720681)
# Summary of the method: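 Compounds were added to cell-free DMEM with 10% FBS and fluorescence read directly. The blue channel used 405 nm excitation and 460 nm emission, with triamterene as the reference fluorophore.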
# [3] = qHTS assay to test for compound auto fluorescence at 535 nm (green) in HEK293 cell free culture (AID 720682)
# Summary of the method: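 Green-channel intensity (Ex/Em 485/535 nm) was recorded from compound-treated wells containing only DMEM with 10% FBS. Fluorescein provided the equivalency standard.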
# [4] = qHTS assay to test for compound auto fluorescence at 590 nm (red) in HEK293 cell free culture (AID 720683)
# Summary of the method: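 Cell-free wells of DMEM with 10% FBS received compound, and intrinsic fluorescence was read at excitation/emission 540/590 nm. Values expressed as equivalence to Rose Bengal sodium.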
# [5] = qHTS assay to test for compound auto fluorescence at 590 nm (red) in HepG2 cell free culture (AID 720684)
# Summary of the method: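 Compounds are added to culture medium (MEM, 10% FBS) lacking cells, then fluorescence is read at excitation 540 nm, emission 590 nm, with Rose Bengal sodium as the equivalency standard.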
# [6] = qHTS assay to test for compound auto fluorescence at 460 nm (blue) in HepG2 cell free culture (AID 720685)
# Summary of the method: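 Compound (23 nL) or DMSO pinned into cell-free MEM with 10% FBS; blue fluorescence read at 405/460 nm excitation/emission, expressed as auto-fluorescence equivalency to triamterene.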
# [7] = qHTS assay to test for compound auto fluorescence at 535 nm (green) in HepG2 cell free culture (AID 720686)
# [8] = qHTS assay to test for compound auto fluorescence at 460 nm (blue) in HepG2 cells (AID 720687)
# Summary of the method: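 HepG2 cells in MEM with 10% FBS, attached overnight at 37 C, were exposed to compound or DMSO for 1 hr at 37 C, 5% CO2. Blue fluorescence was read at 405/460 nm, with triamterene as reference fluorophore.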
# [9] = target: Glucocorticoid receptor (Homo sapiens) (UniProt P04150); assay: qHTS assay to identify small molecule agonists of the glucocorticoid receptor (GR) signaling pathway (AID 720691; active means well fitted activation curve with a large enough effect in the signal ratio in the repeat runs, not every such curve was filed as active; the % refers to the signal ratio)
# Sequence of Glucocorticoid receptor (Homo sapiens) (P04150 whole entry, looked up): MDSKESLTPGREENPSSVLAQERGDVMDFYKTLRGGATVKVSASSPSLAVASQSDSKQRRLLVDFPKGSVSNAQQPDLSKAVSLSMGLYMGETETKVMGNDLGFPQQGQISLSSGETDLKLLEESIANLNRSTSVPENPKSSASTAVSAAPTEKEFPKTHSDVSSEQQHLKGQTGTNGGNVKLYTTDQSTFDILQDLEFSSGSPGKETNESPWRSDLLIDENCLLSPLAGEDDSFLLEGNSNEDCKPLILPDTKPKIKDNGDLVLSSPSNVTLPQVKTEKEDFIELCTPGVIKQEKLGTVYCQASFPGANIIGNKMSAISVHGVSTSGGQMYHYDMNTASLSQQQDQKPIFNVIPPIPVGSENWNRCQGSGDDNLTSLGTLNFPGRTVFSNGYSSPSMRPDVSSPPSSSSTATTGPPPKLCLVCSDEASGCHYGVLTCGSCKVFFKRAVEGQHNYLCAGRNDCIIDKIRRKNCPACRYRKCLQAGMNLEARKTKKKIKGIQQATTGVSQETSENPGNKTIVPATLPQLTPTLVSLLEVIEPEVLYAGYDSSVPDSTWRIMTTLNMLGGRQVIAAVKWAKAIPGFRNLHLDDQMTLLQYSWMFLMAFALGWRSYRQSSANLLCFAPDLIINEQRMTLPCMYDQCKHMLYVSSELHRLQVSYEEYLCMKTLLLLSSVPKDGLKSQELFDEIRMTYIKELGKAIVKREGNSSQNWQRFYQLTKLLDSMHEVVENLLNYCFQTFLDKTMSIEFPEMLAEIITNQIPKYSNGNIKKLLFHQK
# Summary of the method: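 Fluorescence intensity from LiveBLAzer B/G FRET substrate (2 h, room temperature) reports beta-lactamase expression driven by the glucocorticoid response element in GR-bla HeLa cells after 18 h compound exposure at 37 C.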
# [10] = target: Glucocorticoid receptor (Homo sapiens) (UniProt P04150); assay: qHTS assay to identify small molecule antagonists of the glucocorticoid receptor (GR) signaling pathway (AID 720692; active means well fitted inhibition curve with a large enough effect in the signal ratio in the repeat runs, not every such curve was filed as active; the % refers to the signal ratio; further: potency means the concentration at half of the fitted maximal effect)
# Summary of the method: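 HeLa GR-bla cells; cmpd + dex 5 nM final, 18 h 37 C; LiveBLAzer B/G FRET substrate 2 h RT; fluorescence intensity read. Antagonist mode, qHTS.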
# [11] = qHTS assay to identify small molecule antagonists of the glucocorticoid receptor (GR) signaling pathway - cell viability counter screen (AID 720693); further: nearly all actives have a fitted effect of over 55% in size
# [12] = qHTS assay for identifying genotoxic compounds that show differential cytotoxicity against isogenic chicken DT40 cell lines with known DNA damage response pathways - wild type cell line (AID 743012); further: nearly all actives have a fitted effect of over 60% in size; further: potency means the concentration at half of the fitted maximal effect
# Summary of the method: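 Wild type DT40, 300 cells/well, ~0.5 h settle at 37 C/5% CO2; compounds in DMSO added by pintool; 40 h at 37 C/5% CO2; CellTiter-Glo, 30 min RT; luminescence.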
# [13] = qHTS assay for identifying genotoxic compounds that show differential cytotoxicity against isogenic chicken DT40 cell lines with known DNA damage response pathways - Rev3 mutant cell line (AID 743014); further: nearly all actives have a fitted effect of over 55% in size; further: potency means the concentration at half of the fitted maximal effect
# [14] = qHTS assay for identifying genotoxic compounds that show differential cytotoxicity against isogenic chicken DT40 cell lines with known DNA damage response pathways - Rad54/Ku70 mutant cell line (AID 743015); further: nearly all actives have a fitted effect of over 60% in size; further: potency means the concentration at half of the fitted maximal effect
# [15] = qHTS assay to identify small molecule antagonists of the androgen receptor (AR) signaling pathway - cell viability counter screen (AID 743033; further: nearly all actives have a fitted effect of over 45% in size; further: potency means the concentration at half of the fitted maximal effect)
# [16] = target: Androgen receptor (Homo sapiens) (UniProt P10275); assay: qHTS assay to identify small molecule antagonists of the androgen receptor (AR) signaling pathway (AID 743035; active means well fitted inhibition curve with a large enough effect in the signal ratio in the repeat runs, not every such curve was filed as active; the % refers to the signal ratio; further: potency means the concentration at half of the fitted maximal effect)
# Sequence of Androgen receptor (Homo sapiens) (P10275 whole entry, looked up): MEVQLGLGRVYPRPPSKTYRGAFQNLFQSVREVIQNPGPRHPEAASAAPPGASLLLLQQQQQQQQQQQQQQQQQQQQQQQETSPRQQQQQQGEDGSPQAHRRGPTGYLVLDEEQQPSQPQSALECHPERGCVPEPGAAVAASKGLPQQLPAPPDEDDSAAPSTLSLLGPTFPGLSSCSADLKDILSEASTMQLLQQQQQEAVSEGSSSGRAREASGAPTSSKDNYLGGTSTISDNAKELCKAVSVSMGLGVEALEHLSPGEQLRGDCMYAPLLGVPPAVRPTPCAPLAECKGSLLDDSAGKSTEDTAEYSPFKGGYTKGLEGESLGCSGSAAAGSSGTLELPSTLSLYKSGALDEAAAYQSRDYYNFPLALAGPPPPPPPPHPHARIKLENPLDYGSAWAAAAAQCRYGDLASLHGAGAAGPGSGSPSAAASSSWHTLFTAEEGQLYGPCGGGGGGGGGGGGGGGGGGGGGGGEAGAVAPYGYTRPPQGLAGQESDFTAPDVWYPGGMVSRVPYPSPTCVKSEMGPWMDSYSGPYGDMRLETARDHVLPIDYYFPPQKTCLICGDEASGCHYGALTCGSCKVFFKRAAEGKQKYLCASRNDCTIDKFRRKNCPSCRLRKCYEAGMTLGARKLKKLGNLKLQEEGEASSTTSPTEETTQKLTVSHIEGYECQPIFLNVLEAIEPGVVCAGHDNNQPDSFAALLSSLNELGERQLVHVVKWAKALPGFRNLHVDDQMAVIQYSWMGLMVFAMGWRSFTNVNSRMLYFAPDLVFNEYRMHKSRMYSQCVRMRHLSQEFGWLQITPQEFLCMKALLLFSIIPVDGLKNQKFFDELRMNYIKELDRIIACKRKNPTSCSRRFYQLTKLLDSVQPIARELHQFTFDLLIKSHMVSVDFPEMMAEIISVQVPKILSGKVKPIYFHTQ
# Summary of the method: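 Fluorescence from a beta-lactamase FRET substrate (LiveBLAzer B/G, 2 h, room temperature) measured inhibition of R1881-stimulated signaling in GeneBLAzer AR-UAS-bla HEK293 cells exposed to compound for 16 h at 37C.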
# [17] = target: Androgen receptor (Homo sapiens) (UniProt P10275); assay: qHTS assay to identify small molecule agonists of the androgen receptor (AR) signaling pathway (AID 743036; active means well fitted activation curve with a large enough effect in the signal ratio in the repeat runs, with a control signal flat, not every such curve was filed as active; the % refers to the signal ratio)
# Summary of the method: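 Cell-based FRET reporter assay: HEK293 line with a UAS-beta-lactamase construct, compounds added in DMSO, 16 h exposure at 37C, then 2 h substrate step at room temperature and fluorescence intensity read.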
# [18] = target: Androgen receptor (Homo sapiens) (UniProt P10275); assay: qHTS assay to identify small molecule agonists of the androgen receptor (AR) signaling pathway using the MDA cell line (AID 743040; further: nearly all actives have a fitted effect of over 20% in size)
# Summary of the method: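 Human breast carcinoma MDA-kb2 reporter cells (MMTV-luc, AR/GR elements) were treated for 16 h at 37C in 0% CO2 following a 5 h settling period. Signal was quantified by ONE-Glo luminescence.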
# [19] = qHTS assay to identify small molecule antagonists of the androgen receptor (AR) signaling pathway using the MDA cell line - cell viability counter screen (AID 743041; further: nearly all actives have a fitted effect of over 45% in size; further: potency means the concentration at half of the fitted maximal effect)
# Summary of the method: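 Same-well cytotoxicity was assessed by CellTiter-Fluor in MDA-kb2 AR-luc cells after 16 h of compound treatment under R1881 agonism.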
# [20] = target: Androgen receptor (Homo sapiens) (UniProt P10275); assay: qHTS assay to identify small molecule antagonists of the androgen receptor (AR) signaling pathway using the MDA cell line (AID 743042; further: nearly all actives have a fitted effect of over 55% in size)
# Summary of the method: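 MDA-kb2 breast carcinoma cells carrying MMTV-luciferase (AR/GR responsive) were co-treated with compounds and the agonist R1881 for 16 h at 37C. Inhibition read as ONE-Glo luminescence; CellTiter-Fluor fluorescence measured in parallel for cytotoxicity.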
Compound,Potency [1],Potency [2],Potency [3],Potency [4],Potency [5],Potency [6],Potency [7],Potency [8],Potency [9],Potency [10],Potency [11],Potency [12],Potency [13],Potency [14],Potency [15],Potency [16],outcome [17],outcome [18],Potency [19],Potency [20]
CCOc1ccc(NC(C)=O)cc1,inactive,inactive,inactive,inactive,inactive,inactive,inactive,inactive,inactive,inactive,inactive,inactive,inactive,inactive,inactive,inactive,inactive,inactive,inactive,inactive
O=c1[nH]cc(F)c(=O)[nH]1,inactive,inactive,inactive,inactive,inactive,inactive,inactive,,inactive,inactive,inactive,21.1 µM (active) and 27.9 µM (active),50.4 µM (active) and 27.9 µM (active),21.1 µM (active) and 40 µM (active) and 17.6 µM (active),inactive,,,,inactive,
NC(CO)(CO)CO,inactive,inactive,inactive,inactive,inactive,inactive,inactive,inactive,inactive,inactive,inactive,inactive,inactive,,inactive,,,,inactive,
C=C(C)C(=O)OCC(C)O (stereo unspecified),inactive,inactive,inactive,inactive,inactive,inactive,inactive,,inactive,inactive,inactive,inactive,inactive,inactive,inactive,,,,inactive,
OC[C@H]1O[C@H](O[C@]2(CCl)O[C@H](CCl)[C@@H](O)[C@@H]2O)[C@H](O)[C@@H](O)[C@H]1Cl,inactive,inactive,inactive,inactive,inactive,inactive,inactive,inactive,inactive,inactive,inactive,inactive,inactive,,inactive,,,,inactive,
Cc1c(C(=O)O)c(O)cc2c1C(=O)c1c(O)c([C@@H]3O[C@H](CO)[C@@H](O)[C@H](O)[C@H]3O)c(O)c(O)c1C2=O,inactive,inactive,inactive,inactive,inactive,inactive,inactive,,inactive,inactive,inactive,inactive,inactive and 59.6 µM (active) and 54.5 µM (active),53.1 µM (active) and 48.6 µM (active),inactive,,,,59.6 µM (active) and 27.3 µM (active),
Cc1cccc(C)c1,inactive,inactive,inactive,inactive,inactive,inactive,inactive,,inactive,inactive,inactive,inactive,inactive,inactive,inactive,,,,inactive,
CN1CCC[C@H]1c1cccnc1,inactive,inactive,inactive,inactive,inactive,inactive,inactive,inactive,,,inactive,inactive,,,inactive,,,,inactive,
COc1ccc(OC(F)(F)F)cc1CN[C@H]1CCCN[C@H]1c1ccccc1,inactive,inactive,inactive,inactive,inactive,inactive,inactive,inactive,inactive,,inactive,15.4 µM (active),30.6 µM (active),,49 µM (active),,,,,
CC(C)c1c(C(=O)Nc2ccccc2)c(-c2ccccc2)c(-c2ccc(F)cc2)n1CC[C@@H](O)C[C@@H](O)CC(=O)O,inactive,inactive,inactive,inactive,inactive,inactive,inactive,inactive,inactive,,inactive,,,,inactive,,,,inactive,
CCCCC1(COC(=O)CCC(=O)O)C(=O)N(c2ccccc2)N(c2ccccc2)C1=O,inactive,inactive,inactive,inactive,inactive,inactive,inactive,inactive,,,inactive,inactive,,,inactive,inactive,inactive,inactive,inactive,inactive
CC(=O)C(=O)O,inactive,inactive,inactive,inactive,inactive,inactive,inactive,inactive,,,inactive,inactive,inactive,inactive,inactive,,,,inactive,
CCCC[P+](CCCC)(CCCC)CCCC,inactive,inactive,inactive,inactive,inactive,inactive,inactive,,inactive,inactive,inactive,1.08 µM (active) and 7.84 µM (active) and 4.33 µM (active),,609 nM (active) and 3.5 µM (active),inactive,,,,inactive,
CCCCCCc1ccc(O)cc1O,inactive,inactive,inactive,inactive,inactive,inactive,inactive,,inactive,inactive and 49 µM (active),inactive,48.6 µM (active),,21.7 µM (active),inactive,inactive and 43.8 µM (active) and 43.6 µM (active),inactive,inactive,inactive,inactive
CN[C@H]1CC[C@@H](c2ccc(Cl)c(Cl)c2)c2ccccc21,inactive,inactive,inactive,inactive,inactive,inactive,inactive,,inactive,,inactive,5.96 µM (active),,7.5 µM (active),23.9 µM (active),,,,,
